The structures appear in SMILES notation. Compounds without any hit were thinned out: in the full panel of roughly 83,000, 20% have a hit.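 Single-dose data. Exposure time 48 hours. Values below 10 considered active.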 The source made the active and inactive calls.

This assay deals with MDA-MB-468 breast. The assay can be described thus: NCI-60 one-dose screen, 48 h (100 = growth as untreated, 0 = no growth, -100 = all killed). The settings on record: 10 µM unless noted.
For the compound `Cc1cc(N(CCCNc2ccnc3cc(Cl)ccc23)Cc2ccc3c(c2)OCO3)nc(N2CCOCC2)n1`, the growth is -14.4% (active).
Consider `CCN(CC)S(=O)(=O)c1ccc(S(=O)(=O)N2CCC[C@@H](C(=O)N3CCN(C(=O)OC(C)(C)C)CC3)C2)cc1`, for which the growth is 15.6% (inactive).
As to `O=C(N/N=C\c1ccccc1O)C1CC1`, the growth is 102% (inactive).
Under `C=C(c1ccc(OC)c(/C=C/C(=O)c2cc(OC)c(OC)c(OC)c2)c1)c1cc(OC)c(OC)c(OC)c1` stands -8.58% (active).
Under `O=c1oc2ccc3ccccc3c2cc1-c1ccnc2[nH]c(=S)[nH]c(=O)c12` stands 97.1% (inactive).
Under `COc1ccc(-c2cc(-c3ccc(Nc4ccnc5cc(Cl)ccc45)cc3)nc(N3CCOCC3)n2)cc1` stands 42.1% (inactive).
As to `N#Cc1ccc(NC(=O)c2ccc3cccnc3c2O)cc1`, the growth was 1.27% (active).
Regarding `O=C1c2cccnc2C(=O)c2c1c(C(=O)OCCCN1CCOCC1)c1ccccn21`, the growth is 4.71% (active).
`CCOc1nc(-c2ccccc2)cc2c(O)c(C(=O)NN)[nH]c(=O)c12`: the growth is 110% (inactive).
For `CCCCCCOC(=O)c1cc(-c2ccc(F)cc2)nc2ccccc12`, the growth was 105% (inactive).
Under `N#Cc1c(O)c2c(c(O)c1C#N)C(=O)c1ccccc1C2=O` stands 7.71% (active); under `C=C[C@]1(C)C=C2C(=O)[C@@]3(O)OC[C@@]4(CCCC(C)(C)C43O)C2(O)C(O)C1` (some centres undefined), -18.7% (active); under `C/C(=N\NC(N)=S)c1nnn(-c2ccc([N+](=O)[O-])cc2)c1C`, 89.3% (inactive).
The result for `O=C(NCc1ccccc1O)c1cccc2ccccc12` reads 84.9% (inactive).

The values above are taken from PubChem BioAssay (NCI).
